Data taken from paper PMC7862700, “An all-to-all approach to the identification of sequence-specific readers for epigenetic DNA modifications on cytosine”.

Key:
Assay in all cases: DAPPL (digital affinity profiling via proximity ligation, sequencing); 10 mM Tris-HCl pH 7.5, 50 mM NaCl, 1 mM DTT, 4% glycerol, room temperature, 30 min; GST-TFs on glutathione beads, 16-mer random dsDNA library, 0.1% formaldehyde crosslink after washing; high values mean tight binding
[1] = molecular target: T1, FLI1 (Homo sapiens, UniProt Q01543 1-452); conditions: protein: recombinant; tags: N-terminal GST; dsDNA, one strand shown
T1 sequence: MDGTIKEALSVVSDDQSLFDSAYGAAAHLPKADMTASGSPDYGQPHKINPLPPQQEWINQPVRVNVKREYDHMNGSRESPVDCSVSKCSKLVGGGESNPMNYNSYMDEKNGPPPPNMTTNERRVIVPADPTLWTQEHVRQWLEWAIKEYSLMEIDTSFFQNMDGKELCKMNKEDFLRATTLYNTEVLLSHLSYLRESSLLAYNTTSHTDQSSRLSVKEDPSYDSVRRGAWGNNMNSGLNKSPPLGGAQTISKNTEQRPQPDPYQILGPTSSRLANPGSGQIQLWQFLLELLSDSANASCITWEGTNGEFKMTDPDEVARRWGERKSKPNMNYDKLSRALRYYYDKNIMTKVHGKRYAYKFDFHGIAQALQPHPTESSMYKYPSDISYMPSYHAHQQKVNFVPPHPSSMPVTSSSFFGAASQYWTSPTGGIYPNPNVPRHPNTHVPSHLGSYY
Summary of the method: (§1)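 A tag-only sample was pooled with DNA-barcoded human transcription factors that had been expressed in yeast as GST fusions and captured on glutathione beads. The pools were incubated for 30 min at room temperature with 200 nmole of a random double-stranded 16-mer DNA library in Tris/NaCl/DTT/glycerol buffer, then washed, crosslinked with 0.1% formaldehyde, proximity-ligated (BsaI/T4 ligase, 1 h, 37 °C), PCR-amplified and sequenced on an Illumina NextSeq500. Binding signal is each hexamer's read frequency for a factor divided by its frequency for the tag-only sample.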

[2] = molecular target: T2, ELK1 (Homo sapiens, UniProt P19419 1-428); conditions: protein: recombinant; tags: N-terminal GST; dsDNA, one strand shown
T2 sequence: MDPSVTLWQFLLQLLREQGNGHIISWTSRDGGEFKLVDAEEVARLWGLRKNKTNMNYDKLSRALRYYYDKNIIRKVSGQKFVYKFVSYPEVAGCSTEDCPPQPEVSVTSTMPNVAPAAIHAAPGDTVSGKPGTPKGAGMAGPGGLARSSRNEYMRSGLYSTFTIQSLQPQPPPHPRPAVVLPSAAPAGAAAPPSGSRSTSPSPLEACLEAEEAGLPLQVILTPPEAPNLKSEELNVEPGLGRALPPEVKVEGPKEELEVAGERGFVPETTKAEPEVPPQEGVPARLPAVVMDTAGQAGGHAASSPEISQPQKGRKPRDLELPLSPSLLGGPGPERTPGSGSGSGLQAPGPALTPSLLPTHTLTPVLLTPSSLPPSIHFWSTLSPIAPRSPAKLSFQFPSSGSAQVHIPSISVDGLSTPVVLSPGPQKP
Summary of the method: as §1

[3] = molecular target: T3, GABPA (Homo sapiens, UniProt Q06546 1-454); conditions: protein: recombinant; tags: N-terminal GST; dsDNA, one strand shown
T3 sequence: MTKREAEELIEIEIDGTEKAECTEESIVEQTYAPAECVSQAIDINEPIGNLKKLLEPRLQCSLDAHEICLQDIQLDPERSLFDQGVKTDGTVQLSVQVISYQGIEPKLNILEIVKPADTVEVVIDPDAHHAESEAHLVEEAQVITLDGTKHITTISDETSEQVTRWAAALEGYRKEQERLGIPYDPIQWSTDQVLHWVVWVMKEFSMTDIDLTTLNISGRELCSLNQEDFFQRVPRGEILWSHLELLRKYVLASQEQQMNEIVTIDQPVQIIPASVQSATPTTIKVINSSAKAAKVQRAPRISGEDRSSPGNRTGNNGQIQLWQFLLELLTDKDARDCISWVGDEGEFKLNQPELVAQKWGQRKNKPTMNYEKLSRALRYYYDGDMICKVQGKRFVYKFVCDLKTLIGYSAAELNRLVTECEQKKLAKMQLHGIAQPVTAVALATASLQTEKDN
Summary of the method: as §1

[4] = molecular target: T4, ERG (Homo sapiens, UniProt P11308 1-479); conditions: protein: recombinant; tags: N-terminal GST; dsDNA, one strand shown
T4 sequence: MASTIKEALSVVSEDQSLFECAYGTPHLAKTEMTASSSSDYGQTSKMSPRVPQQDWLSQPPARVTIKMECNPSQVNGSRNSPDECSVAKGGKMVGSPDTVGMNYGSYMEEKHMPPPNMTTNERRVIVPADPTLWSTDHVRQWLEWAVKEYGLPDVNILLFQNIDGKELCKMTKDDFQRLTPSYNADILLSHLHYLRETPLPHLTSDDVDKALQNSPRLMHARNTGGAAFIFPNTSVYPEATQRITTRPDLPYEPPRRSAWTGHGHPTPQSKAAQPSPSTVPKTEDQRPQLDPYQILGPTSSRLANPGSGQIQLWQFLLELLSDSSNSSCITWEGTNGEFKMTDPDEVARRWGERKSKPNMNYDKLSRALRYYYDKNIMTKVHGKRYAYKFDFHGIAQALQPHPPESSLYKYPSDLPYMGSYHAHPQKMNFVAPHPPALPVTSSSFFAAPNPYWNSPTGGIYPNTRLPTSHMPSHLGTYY
Summary of the method: as §1

[5] = molecular target: ELF1 (Homo sapiens, UniProt P32519 1-619); conditions: protein: recombinant; tags: N-terminal GST; dsDNA, one strand shown
Sequence of ELF1 (P32519 whole entry): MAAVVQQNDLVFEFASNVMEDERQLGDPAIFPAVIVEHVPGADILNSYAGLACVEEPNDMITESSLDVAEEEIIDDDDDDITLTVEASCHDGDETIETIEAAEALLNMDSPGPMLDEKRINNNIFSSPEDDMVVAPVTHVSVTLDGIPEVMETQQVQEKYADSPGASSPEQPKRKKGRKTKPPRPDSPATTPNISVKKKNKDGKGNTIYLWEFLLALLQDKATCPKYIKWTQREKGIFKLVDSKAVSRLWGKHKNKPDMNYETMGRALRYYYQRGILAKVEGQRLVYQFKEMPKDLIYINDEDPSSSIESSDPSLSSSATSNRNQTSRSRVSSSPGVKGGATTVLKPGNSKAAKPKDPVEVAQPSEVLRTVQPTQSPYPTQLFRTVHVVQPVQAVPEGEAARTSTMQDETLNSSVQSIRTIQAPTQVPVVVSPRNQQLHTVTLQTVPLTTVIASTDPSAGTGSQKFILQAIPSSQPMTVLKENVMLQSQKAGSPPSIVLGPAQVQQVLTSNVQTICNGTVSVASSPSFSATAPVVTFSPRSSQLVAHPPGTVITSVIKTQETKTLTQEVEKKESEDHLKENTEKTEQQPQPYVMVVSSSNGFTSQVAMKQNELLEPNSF
Summary of the method: as §1

[6] = molecular target: T5, EHF (Homo sapiens, UniProt Q9NZC4 1-300); conditions: protein: recombinant; tags: N-terminal GST; dsDNA, one strand shown
T5 sequence: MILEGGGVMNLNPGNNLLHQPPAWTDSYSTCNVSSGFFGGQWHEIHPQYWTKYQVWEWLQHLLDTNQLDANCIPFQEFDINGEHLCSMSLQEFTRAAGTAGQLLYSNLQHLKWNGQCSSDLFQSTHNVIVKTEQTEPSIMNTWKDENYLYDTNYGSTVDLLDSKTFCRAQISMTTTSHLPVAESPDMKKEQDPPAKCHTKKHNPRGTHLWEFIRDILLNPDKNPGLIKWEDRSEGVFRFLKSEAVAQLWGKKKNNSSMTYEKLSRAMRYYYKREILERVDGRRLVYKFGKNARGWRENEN
Summary of the method: as §1

[7] = molecular target: SPI1 (Homo sapiens, UniProt P17947 1-270); conditions: protein: recombinant; tags: N-terminal GST; dsDNA, one strand shown
Summary of the method: as §1

[8] = molecular target: SPIB (Homo sapiens, UniProt Q01892 1-262); conditions: protein: recombinant; tags: N-terminal GST; dsDNA, one strand shown
Sequence of SPIB (Q01892 whole entry): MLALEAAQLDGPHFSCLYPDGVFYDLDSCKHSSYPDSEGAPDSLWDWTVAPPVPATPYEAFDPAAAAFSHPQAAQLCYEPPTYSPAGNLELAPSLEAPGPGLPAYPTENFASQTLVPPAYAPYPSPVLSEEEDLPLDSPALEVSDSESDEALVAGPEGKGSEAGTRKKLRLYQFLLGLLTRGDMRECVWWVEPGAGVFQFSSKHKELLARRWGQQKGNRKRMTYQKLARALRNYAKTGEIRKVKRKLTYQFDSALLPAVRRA
Summary of the method: as §1

[9] = molecular target: T6, ELK3 (Homo sapiens, UniProt P41970 1-407); conditions: protein: recombinant; tags: N-terminal GST; dsDNA, one strand shown
T6 sequence: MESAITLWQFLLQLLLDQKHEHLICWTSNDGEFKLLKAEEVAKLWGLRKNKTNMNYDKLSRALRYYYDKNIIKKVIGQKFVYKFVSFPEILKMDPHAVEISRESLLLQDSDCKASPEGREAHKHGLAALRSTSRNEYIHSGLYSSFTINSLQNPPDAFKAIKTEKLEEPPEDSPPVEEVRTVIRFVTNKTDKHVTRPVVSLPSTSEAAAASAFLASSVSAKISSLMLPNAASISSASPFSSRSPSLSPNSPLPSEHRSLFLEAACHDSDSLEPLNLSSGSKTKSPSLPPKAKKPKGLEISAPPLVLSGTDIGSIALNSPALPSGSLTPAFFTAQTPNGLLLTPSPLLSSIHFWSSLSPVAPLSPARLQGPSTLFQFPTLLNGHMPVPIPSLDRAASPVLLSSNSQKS
Summary of the method: as §1

[10] = molecular target: T7, FEV (Homo sapiens, UniProt Q99581 1-238); conditions: protein: recombinant; tags: N-terminal GST; dsDNA, one strand shown
T7 sequence: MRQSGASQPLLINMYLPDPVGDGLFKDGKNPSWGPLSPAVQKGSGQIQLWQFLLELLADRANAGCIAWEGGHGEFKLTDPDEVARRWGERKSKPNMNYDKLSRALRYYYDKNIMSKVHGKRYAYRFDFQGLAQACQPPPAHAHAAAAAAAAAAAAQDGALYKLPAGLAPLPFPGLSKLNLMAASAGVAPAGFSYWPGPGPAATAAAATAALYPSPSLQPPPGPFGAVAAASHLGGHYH
Summary of the method: as §1

[11] = molecular target: ETV5 (Homo sapiens, UniProt P41161 1-510); conditions: protein: recombinant; tags: N-terminal GST; dsDNA, one strand shown
Sequence of ETV5 (P41161 whole entry): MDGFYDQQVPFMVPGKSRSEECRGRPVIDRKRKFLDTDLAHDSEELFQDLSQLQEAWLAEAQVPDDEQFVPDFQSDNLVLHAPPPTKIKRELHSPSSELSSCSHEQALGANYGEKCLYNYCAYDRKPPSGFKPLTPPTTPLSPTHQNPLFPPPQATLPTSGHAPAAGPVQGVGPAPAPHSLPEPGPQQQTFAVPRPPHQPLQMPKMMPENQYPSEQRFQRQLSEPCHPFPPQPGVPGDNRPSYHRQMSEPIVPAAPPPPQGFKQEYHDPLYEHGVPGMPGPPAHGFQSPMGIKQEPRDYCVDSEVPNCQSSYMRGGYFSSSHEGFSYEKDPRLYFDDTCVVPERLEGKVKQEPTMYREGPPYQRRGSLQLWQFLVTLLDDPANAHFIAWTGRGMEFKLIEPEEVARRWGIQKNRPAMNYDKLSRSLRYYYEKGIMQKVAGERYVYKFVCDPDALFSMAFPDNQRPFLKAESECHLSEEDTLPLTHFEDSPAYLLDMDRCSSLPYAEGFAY
Summary of the method: as §1

[12] = molecular target: HSF1 (Homo sapiens, UniProt Q00613 1-529); conditions: protein: recombinant; tags: N-terminal GST; chain copies: 3; dsDNA, one strand shown
Sequence of HSF1 (Q00613 whole entry): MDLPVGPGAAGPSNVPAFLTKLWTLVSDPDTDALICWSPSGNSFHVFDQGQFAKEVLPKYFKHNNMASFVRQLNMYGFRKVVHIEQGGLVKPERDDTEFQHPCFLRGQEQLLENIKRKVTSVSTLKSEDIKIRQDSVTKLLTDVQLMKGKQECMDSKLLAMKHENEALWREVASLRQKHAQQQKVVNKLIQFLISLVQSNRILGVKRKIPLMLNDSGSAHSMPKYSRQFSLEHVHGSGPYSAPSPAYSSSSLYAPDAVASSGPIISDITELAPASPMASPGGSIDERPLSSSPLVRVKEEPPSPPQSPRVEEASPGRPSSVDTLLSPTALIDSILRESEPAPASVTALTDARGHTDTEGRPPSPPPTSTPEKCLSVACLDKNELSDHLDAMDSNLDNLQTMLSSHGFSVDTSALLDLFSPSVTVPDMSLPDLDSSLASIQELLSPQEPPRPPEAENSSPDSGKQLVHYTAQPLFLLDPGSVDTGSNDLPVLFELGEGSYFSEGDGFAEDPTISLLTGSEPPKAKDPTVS
Summary of the method: as §1

[13] = molecular target: T8, SPIC (Homo sapiens, UniProt Q8N5J4 1-248); conditions: protein: recombinant; tags: N-terminal GST; dsDNA, one strand shown
T8 sequence: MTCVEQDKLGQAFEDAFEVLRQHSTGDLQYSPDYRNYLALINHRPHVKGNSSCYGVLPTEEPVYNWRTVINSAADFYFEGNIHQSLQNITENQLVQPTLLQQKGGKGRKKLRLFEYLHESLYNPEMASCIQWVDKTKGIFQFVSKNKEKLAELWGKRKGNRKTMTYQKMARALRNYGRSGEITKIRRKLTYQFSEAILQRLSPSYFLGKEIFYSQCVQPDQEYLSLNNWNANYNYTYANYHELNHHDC
Summary of the method: as §1

[14] = molecular target: ELF4 (Homo sapiens, UniProt Q99607 1-663); conditions: protein: recombinant; tags: N-terminal GST; dsDNA, one strand shown
Sequence of ELF4 (Q99607 whole entry): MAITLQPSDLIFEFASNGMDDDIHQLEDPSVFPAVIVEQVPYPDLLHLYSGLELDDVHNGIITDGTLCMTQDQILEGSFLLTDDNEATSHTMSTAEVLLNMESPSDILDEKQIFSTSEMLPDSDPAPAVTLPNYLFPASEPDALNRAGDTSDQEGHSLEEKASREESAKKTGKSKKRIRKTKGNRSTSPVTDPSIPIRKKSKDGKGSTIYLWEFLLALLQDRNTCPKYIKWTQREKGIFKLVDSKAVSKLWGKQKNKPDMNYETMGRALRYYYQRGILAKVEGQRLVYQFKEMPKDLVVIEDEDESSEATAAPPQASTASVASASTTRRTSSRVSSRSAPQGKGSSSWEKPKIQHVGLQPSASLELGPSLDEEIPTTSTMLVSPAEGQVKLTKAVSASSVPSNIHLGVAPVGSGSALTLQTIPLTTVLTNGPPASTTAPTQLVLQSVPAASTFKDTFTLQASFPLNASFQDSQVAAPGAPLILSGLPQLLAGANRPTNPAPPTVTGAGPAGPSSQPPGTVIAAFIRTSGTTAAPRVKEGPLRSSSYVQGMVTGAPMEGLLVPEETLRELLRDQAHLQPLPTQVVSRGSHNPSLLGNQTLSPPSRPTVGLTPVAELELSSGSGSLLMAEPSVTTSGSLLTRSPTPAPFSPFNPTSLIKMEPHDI
Summary of the method: as §1

[15] = molecular target: T9, ELK4 (Homo sapiens, UniProt P28324-2 1-405); conditions: protein: recombinant; tags: N-terminal GST; dsDNA, one strand shown
T9 sequence: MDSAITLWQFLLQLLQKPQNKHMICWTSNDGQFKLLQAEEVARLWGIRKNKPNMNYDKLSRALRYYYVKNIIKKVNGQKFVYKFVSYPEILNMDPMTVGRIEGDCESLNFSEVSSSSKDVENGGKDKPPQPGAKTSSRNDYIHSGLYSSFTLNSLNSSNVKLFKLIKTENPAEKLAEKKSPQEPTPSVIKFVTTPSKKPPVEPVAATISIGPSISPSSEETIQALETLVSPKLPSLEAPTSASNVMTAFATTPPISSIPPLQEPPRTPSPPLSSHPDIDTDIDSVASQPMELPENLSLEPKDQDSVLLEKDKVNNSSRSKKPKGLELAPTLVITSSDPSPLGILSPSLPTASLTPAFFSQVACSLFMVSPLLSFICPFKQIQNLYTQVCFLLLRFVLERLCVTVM
Summary of the method: as §1

[16] = molecular target: T10, ETV2 (Homo sapiens, UniProt O00321 1-342); conditions: protein: recombinant; tags: N-terminal GST; dsDNA, one strand shown
T10 sequence: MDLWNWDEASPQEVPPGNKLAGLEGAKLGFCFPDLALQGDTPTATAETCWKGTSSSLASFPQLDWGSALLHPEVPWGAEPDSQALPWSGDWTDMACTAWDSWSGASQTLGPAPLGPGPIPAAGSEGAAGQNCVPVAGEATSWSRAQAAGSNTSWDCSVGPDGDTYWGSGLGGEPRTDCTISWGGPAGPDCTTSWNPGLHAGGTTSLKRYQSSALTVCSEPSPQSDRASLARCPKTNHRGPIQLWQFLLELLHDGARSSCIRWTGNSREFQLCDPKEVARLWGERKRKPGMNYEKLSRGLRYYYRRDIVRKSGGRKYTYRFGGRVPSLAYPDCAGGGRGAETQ
Summary of the method: as §1

[17] = molecular target: T11, ELF3 (Homo sapiens, UniProt P78545 1-371); conditions: protein: recombinant; tags: N-terminal GST; dsDNA, one strand shown
T11 sequence: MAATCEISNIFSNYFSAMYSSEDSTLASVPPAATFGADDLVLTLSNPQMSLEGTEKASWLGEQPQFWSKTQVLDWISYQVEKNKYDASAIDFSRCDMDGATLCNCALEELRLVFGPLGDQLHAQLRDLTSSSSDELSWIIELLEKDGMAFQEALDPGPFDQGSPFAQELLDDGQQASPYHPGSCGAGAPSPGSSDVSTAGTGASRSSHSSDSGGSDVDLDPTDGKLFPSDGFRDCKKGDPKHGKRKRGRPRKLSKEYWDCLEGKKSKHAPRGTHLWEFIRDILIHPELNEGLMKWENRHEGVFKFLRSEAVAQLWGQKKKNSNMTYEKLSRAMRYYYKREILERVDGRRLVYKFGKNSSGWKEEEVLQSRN
Summary of the method: as §1

[18] = molecular target: CRX (Homo sapiens, UniProt O43186 1-299); conditions: protein: recombinant; tags: N-terminal GST; dsDNA, one strand shown
Sequence of CRX (O43186 whole entry): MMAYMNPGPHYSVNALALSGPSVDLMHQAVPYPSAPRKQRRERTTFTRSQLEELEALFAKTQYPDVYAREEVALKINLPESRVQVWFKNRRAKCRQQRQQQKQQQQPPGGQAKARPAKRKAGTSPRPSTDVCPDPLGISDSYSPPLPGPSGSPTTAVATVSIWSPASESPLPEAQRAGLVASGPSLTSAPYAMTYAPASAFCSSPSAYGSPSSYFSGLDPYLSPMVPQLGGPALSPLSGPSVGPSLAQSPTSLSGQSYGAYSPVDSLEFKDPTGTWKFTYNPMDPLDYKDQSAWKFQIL
Summary of the method: as §1

[19] = molecular target: ETV1 (Homo sapiens, UniProt P50549 1-477); conditions: protein: recombinant; tags: N-terminal GST; dsDNA, one strand shown
Sequence of ETV1 (P50549 whole entry): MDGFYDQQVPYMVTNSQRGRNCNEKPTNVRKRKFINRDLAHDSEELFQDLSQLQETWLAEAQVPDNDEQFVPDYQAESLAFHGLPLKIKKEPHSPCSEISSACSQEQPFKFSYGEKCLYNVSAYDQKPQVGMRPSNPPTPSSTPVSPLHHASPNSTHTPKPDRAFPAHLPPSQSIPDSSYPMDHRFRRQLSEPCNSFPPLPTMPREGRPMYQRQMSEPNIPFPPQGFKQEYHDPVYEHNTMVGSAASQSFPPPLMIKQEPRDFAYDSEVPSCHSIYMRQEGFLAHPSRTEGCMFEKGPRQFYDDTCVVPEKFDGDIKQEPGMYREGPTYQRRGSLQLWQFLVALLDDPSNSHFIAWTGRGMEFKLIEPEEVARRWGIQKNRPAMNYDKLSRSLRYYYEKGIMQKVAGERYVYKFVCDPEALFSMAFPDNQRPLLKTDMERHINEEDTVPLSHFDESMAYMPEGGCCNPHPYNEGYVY
Summary of the method: as §1

Q: Which binding signal [1] does the source give for TCCCTT here?
A: 1.63 fold enrichment (6-mer frequency, TF over GST control)

Q: And the binding signal [2]?
A: 1.56 fold enrichment (6-mer frequency, TF over GST control)

Q: And the binding signal [3]?
A: 1.47 fold enrichment (6-mer frequency, TF over GST control)

Q: What about the binding signal [4] of the same sequence?
A: 1.67 fold enrichment (6-mer frequency, TF over GST control)

Q: And the binding signal [5]?
A: 1.62 fold enrichment (6-mer frequency, TF over GST control)

Q: And the binding signal [6]?
A: 1.5 fold enrichment (6-mer frequency, TF over GST control)

Q: And the binding signal [7]?
A: 1.69 fold enrichment (6-mer frequency, TF over GST control)

Q: What about the binding signal [8] of the same sequence?
A: 1.61 fold enrichment (6-mer frequency, TF over GST control)

Q: And the binding signal [9]?
A: 1.37 fold enrichment (6-mer frequency, TF over GST control)

Q: And the binding signal [10]?
A: 1.51 fold enrichment (6-mer frequency, TF over GST control)

Q: What about the binding signal [11] of the same sequence?
A: 1.5 fold enrichment (6-mer frequency, TF over GST control)

Q: What about the binding signal [12] of the same sequence?
A: 1.51 fold enrichment (6-mer frequency, TF over GST control)

Q: What about the binding signal [13] of the same sequence?
A: 1.66 fold enrichment (6-mer frequency, TF over GST control)

Q: And the binding signal [14]?
A: 1.68 fold enrichment (6-mer frequency, TF over GST control)

Q: What about the binding signal [15] of the same sequence?
A: 1.41 fold enrichment (6-mer frequency, TF over GST control)

Q: And the binding signal [16]?
A: 1.32 fold enrichment (6-mer frequency, TF over GST control)

Q: What about the binding signal [17] of the same sequence?
A: 1.5 fold enrichment (6-mer frequency, TF over GST control)

Q: And the binding signal [18]?
A: 1.69 fold enrichment (6-mer frequency, TF over GST control)

Q: And the binding signal [19]?
A: 1.49 fold enrichment (6-mer frequency, TF over GST control)
